Shown are actives, neighbours in structure and some others; about 2.4% of the full set was active somewhere.
D2 antag: antagonizes the human D2 dopamine receptor; P14416; HEK293 TREx D2 cells, calcium flux, dopamine EC80; inhibition, % at 10 µM; hit rate 2% among 340,000; AID 485344; in the data active = inhibition above about 30%; inactive = below that, where a call was filed
Target sequence (P14416 whole entry, looked up): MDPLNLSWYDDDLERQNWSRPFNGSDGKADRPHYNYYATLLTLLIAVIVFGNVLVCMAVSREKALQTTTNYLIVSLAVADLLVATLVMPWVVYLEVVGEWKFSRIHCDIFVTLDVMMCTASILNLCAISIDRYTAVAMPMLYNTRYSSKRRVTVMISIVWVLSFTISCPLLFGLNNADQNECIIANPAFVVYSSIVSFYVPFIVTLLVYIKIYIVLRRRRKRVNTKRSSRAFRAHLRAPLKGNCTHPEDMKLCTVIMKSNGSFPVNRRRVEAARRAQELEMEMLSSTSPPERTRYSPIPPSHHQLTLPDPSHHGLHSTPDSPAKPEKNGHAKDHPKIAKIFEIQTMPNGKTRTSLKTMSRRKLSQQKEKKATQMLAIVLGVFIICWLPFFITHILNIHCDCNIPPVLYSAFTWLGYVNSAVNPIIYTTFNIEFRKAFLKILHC
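Measurement of antagonist activity uses fluorescent calcium dye in inducible HEK293 T-REx D2 cells: 10 s baseline, compound addition with 180 s read, EC80 dopamine addition with a further 180 s read.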
D2 ag-1: activates the human D2 dopamine receptor. P14416. HEK293 T-REx D2 cells, calcium flux agonist mode. activation, % at 2 µM. hit rate 0.53% among 340,000;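 active = activation over 3 SD above normal in the single-dose calcium agonist read, cut at about 30% in these data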
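Tetracycline-induced HEK293 T-REx cells with force-coupled D2 receptor, plated overnight at 30 C, loaded with no-wash calcium dye. After a 10 s baseline, compound was pin-added and calcium flux read kinetically for 180 s; calcium rises flagged agonists.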
D2 ag-2: activates the human D2 dopamine receptor; P14416; DiscoveRx PathHunter D2 beta-arrestin, luminescence, 90 min; 100% = 57 uM dopamine signal; activation, % (concentration not given with the values); hit rate 0.084% among 360,000; AID 624465; in the data active = activation above about 40%
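DiscoveRx PathHunter D2 beta-arrestin cells (2,100/well) attached overnight, then compound-stimulated 90 min at 37 C in HBSS/10 mM HEPES/0.1% Tween-20 buffer; beta-galactosidase complementation read by luminescence after 1 h at ambient temperature. Dopamine 57 uM final (EC100) as control.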
D2 PAM-1: positively modulates the human D2 dopamine receptor allosterically; P14416; HEK293 T-REx D2, calcium flux, EC20 dopamine potentiation; potentiation, % at 10 µM; hit rate 0.34% among 340,000;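 active = potentiation over 3 SD above the plate norm, cut at about 30% in these data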
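Primary screen. Calcium kinetics in induced HEK293 T-REx D2 cells: compound pre-addition 180 s, EC20 dopamine, 180 s more.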
D2 PAM-2: potentiates the human D2 dopamine receptor allosterically. P14416. DiscoveRx D2 beta-arrestin cells, luminescence, 90 min; 100% = 57 uM dopamine signal. potentiation, % (no concentration beside the values). hit rate 0.23% among 360,000; in the data active = potentiation above about 50%
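D2 cells co-treated with compound plus 50 nM dopamine (EC20) for 90 min at 37 deg C to detect potentiation. Beta-arrestin recruitment was read as enzyme-fragment luminescence after 1 h at ambient temperature. Full response was set by 57 uM dopamine.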
Large screens that a line does not name were inactive.

O=C(CCN1CCC(c2ccccc2)C1)c1ccccc1 (stereo unspecified)	none (no result: D2 antag, D2 ag-1, D2 PAM-1)
COc1ccc(Cl)cc1C(=O)NCCS(=O)(=O)N1CCN(c2ccccc2OC)CC1	none (no result: D2 antag, D2 ag-1, D2 ag-2, D2 PAM-2)
Cc1sc2ncnc(NCC3(N4CCOCC4)CCCCC3)c2c1C	D2 PAM-1 30.1
COc1ccccc1/C=C/C(=O)Nc1ccc2c(c1)OCCO2	D2 antag 34
Cc1ccc(S(=O)(=O)CCSc2nc(C)cc(C)c2C#N)cc1	D2 PAM-1 33
COCCNC(=O)c1cccc(OC2CCN(Cc3cccc(C(C)=O)c3)CC2)c1	none
CS(=O)(=O)c1ccc(Cl)c(S(=O)(=O)NCc2ccccc2)c1	D2 antag 35
O=C1c2cccc(Cl)c2C(=O)N1c1ccccn1	none (no result: D2 antag, D2 ag-1, D2 PAM-1)
COc1ccc(NC(=O)CN(C)C(=O)CCSc2ccc(F)cc2)cc1	D2 antag 34
Nc1ccc(O)cc1C(=O)OCC(=O)c1ccc(C2CCCCC2)cc1	D2 PAM-2 77
CCN(C(=O)COC(=O)/C(C#N)=C/c1ccc(OC)cc1)C1CCS(=O)(=O)C1 (stereo unspecified)	D2 antag 36
Cc1c(O)c(CN2CCCCC2)cc2c1oc(=O)c1ccccc12	D2 antag 65.9
Cc1ccc(CN2CC[C@H]3C=CCc4cccc(c43)C2)cc1	D2 antag 56.7
CSc1nc(C(=O)N2CCCC(N3CCN(c4ccccc4C)CC3)C2)cs1 (stereo unspecified)	D2 antag 39.0
CCN(c1ccccc1)S(=O)(=O)c1cnc[nH]1	D2 antag 34
COc1ccc2c(c1)c1c(c(=O)n(Cc3ccccc3)c(=O)n1Cc1cccc(Cl)c1)n2C	none (no result: D2 antag, D2 ag-2, D2 PAM-2)
Cc1ccc(Cn2c(C)c(CNCc3ccccc3F)c(C(=O)O)c2C)cc1	none (no result: D2 antag, D2 ag-2, D2 PAM-2)
CCCCCCCNC(=O)COc1ccc2c(c1)C(=O)CC(C)(C)O2	none
O=C(NC1CC1)c1cc2c(s1)-c1ccccc1OC2	D2 antag 34
COc1ccc(/C=C/c2nc(C#N)c(N3CCC(C(N)=O)CC3)o2)cc1OC	none (no result: D2 antag, D2 ag-2, D2 PAM-2)
Cn1c(=O)c2ccccc2n(CC(=O)NCCC2=CCCCC2)c1=O	D2 antag 40.9
Cc1ccc(S(=O)(=O)N2CCCN(Cc3nc4ccccc4c(=O)[nH]3)CC2)cc1	none
CC(OCCN1CCCC1)(c1ccc(F)cc1)c1ccc(F)cc1	D2 antag 73
O=C(Nc1ccccc1)c1nc[nH]c1C(=O)NCCNC(=O)c1[nH]cnc1C(=O)Nc1ccccc1	D2 ag-2 inconclusive, D2 PAM-2 61 (no result: D2 antag, D2 ag-1, D2 PAM-1)
CCOC(=O)CC(NC(=O)CCc1c(C)nc2c(c1C)c(=O)n(C)c(=O)n2C)c1ccc(OCC)c(OC)c1 (stereo unspecified)	none (no result: D2 antag, D2 ag-2, D2 PAM-2)
Cc1ccc(OCCCCNC(C)(C)C)c([N+](=O)[O-])c1	none
Cc1oc(-c2ccccc2)nc1CSc1nc2c(c(=O)[nH]1)CCC2	D2 antag 35
COc1ccc(CCNC(=O)CCn2cccc2)cc1OC	none
O=C(C1CCC1)N1CCc2cc(S(=O)(=O)NCCN3CCN(c4ccccc4F)CC3)ccc21	D2 antag 53, D2 ag-1 68, D2 ag-2 inconclusive
O=C(COC(=O)COc1ccccc1)Nc1ccc(Br)cc1F	none (no result: D2 antag, D2 ag-1, D2 PAM-1)
Cn1c(=O)c(=O)n(C)c2cc(NC(=O)c3cccc(F)c3)c(Cl)cc21	none (no result: D2 antag, D2 ag-1, D2 ag-2, D2 PAM-2)
Cc1ccc(NC(=O)C2CC(=O)NC(N3CCc4ccccc43)=N2)cc1 (stereo unspecified)	D2 antag 44
COc1cc(NC(=O)CCCC(=O)OCC(F)(F)C(F)F)nc(OC)n1	D2 antag 52.2
O=C(NCc1ccccc1)c1ccc2c(c1)C(=O)N(CC1CCCO1)C2=O (stereo unspecified)	D2 antag 31
CC(=O)c1ccc(N2CCN(S(=O)(=O)c3ccc4c(c3)CC(C)N4C(=O)C3CCC3)CC2)cc1 (stereo unspecified)	none (no result: D2 antag, D2 ag-2, D2 PAM-2)
[O-][n+]1onc2c3cc(-c4ccccc4)nnc3ccc21	D2 PAM-2 53
CCSC1=N/C(=C\c2ccc(OC)cc2)C(=O)N1	none
Cc1ccc(-n2c3nc(=O)n(C)c(=O)c-3cc3c(Cl)cccc32)c(C)c1	none (no result: D2 antag, D2 ag-2, D2 PAM-2)
